# Results from PubChem BioAssay (NCI).
# About 83,000 compounds went through this panel and 20% of them were active in at least one assay; those are over-represented in the sample as a whole.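 Results are percent growth after 48 hours of single-concentration exposure. 100 means growth as in untreated cells, lower positive values show inhibition; negative values down to -100 show cell death.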 A number with no mark means an inactive call. Activity calls are given as the source filed them. The calls were made as follows: active = growth percent below 10; inactive = the rest.
# Test system: HL-60(TB) leukemia
# Experiment: NCI-60 one-dose screen, 48 h (100 = growth as untreated, 0 = no growth, -100 = all killed)
# Settings: 10 µM unless noted
row,Structure (SMILES),growth
1,O=C(c1ccc(Cl)cc1)C1[C@H](c2ccc(Cl)cc2)[C@@H](c2ccccc2)NC12C(=O)Nc1ccccc12 (stereo not given in full),49.3%
2,Cc1ccc(NC(=O)/C=C/c2ccc(OCCCOc3ccc4c(C)cc(=O)oc4c3)cc2)cc1,98.5%
3,CCCC(=O)NC(c1cccc(N(C)C)c1)c1cc(C)c2cccnc2c1O (stereo not given),0.32% (active)
4,Cc1cccc(N2CCN(C3=C(Cl)C(=O)c4ncccc4C3=O)CC2)c1,7.3% (active)
5,CN1CCN(Cc2ccc(NC(=O)c3cncc(C#Cc4cnc5ccc(N6CCOCC6)nn45)c3)cc2C(F)(F)F)CC1,-40.8% (active)
